AMA1-RON2 inh = inhibitors of Plasmodium falciparum AMA1-RON2 interaction; AlphaScreen AMA1-biotinylated RON2 peptide binding; Potency, µM (top dose mostly 58.2 µM), without a hit: at the highest dose activity change, negative = inhibition, usual class: inhibitors; actives 0.2% (n = 360,000); AID 720542;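 also: 0% = vehicle wells and -100% = peptide control; nearly all actives have a fitted effect of over 45% in size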
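AMA1 (3D7) with his tag at 25 nM final met compounds first, then biotinylated RON2 peptide at 25 nM; detection used donor plus acceptor beads, 10 µg/mL apiece, read by AlphaScreen after 30 min at room temperature.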
Sm TGR inh = S. mansoni TGR enzyme inhibition | Q962Y6 | purified TGR, DTNB reduction, TNB absorbance 405 nm | Potency, µM (doses to about 114 µM), without a hit: at the top dose activity change, negative = inhibition, usual class: inhibitors | actives 3% (n = 360,000) | AID 485364; also: nearly all actives have a fitted effect of over 60% in size
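Kinetic colorimetric format: TGR-catalysed, NADPH-driven DTNB reduction monitored via TNB absorbance. Enzyme dispensed at 20 nM; compound exposure 15 min at room temperature before reaction start.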
AmpC inh no detg = blocks E. coli AmpC beta-lactamase in detergent-free assay | AmpC nitrocefin hydrolysis, absorbance 480 nm, 0.0001% Triton | Potency, µM (top dose mostly 57.1 µM), for the others: at the highest dose activity change, negative = inhibition, most hits filed as inhibitors | actives 0.52% (n = 330,000) | AID 485341;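 also: plate controls were no compound for no effect and no enzyme for full effect; nearly all actives have a fitted effect of over 20% in size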
Target sequence (P00811 whole entry, looked up): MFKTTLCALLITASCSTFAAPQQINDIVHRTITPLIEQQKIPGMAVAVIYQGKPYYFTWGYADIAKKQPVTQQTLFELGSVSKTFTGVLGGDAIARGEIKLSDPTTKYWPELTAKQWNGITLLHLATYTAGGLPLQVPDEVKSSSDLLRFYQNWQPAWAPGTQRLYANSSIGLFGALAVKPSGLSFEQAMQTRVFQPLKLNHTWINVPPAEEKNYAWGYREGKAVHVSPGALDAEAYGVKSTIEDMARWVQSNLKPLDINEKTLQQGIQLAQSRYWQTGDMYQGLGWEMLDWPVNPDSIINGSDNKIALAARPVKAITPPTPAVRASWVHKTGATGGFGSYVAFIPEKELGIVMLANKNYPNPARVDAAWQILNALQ
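20 mM phosphate pH 7.0 + 0.01% (detergent screen) or 0.0001% Triton X-100; 5.3 nM AmpC reagent; cpd preinc 15 min RT; nitrocefin (800 uM stock) to start; A480 q20 s × 4 min; Activity was normalised to no-enzyme and no-compound control wells.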
RE007 growth inh = less growth of the S. pombe RE007 Vpr strain | actives 0.21% (n = 360,000) | Potency, µM (top dose mostly 92.2 µM), for inactives: at the highest dose activity change, negative = less growth, most hits filed as inhibitors | S. pombe RE007 Vpr strain, BacTiter-Glo ATP luminescence, 24 h; active = well fitted falling curve with a large enough effect; inconclusive = small, poorly fitted or top-dose-only effect; inactive = no such curve, though single readings can be large or run the other way; also: nearly all actives have a fitted effect of over 50% in size
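Fission yeast strain RE007, carrying one chromosomally integrated HIV-1 vpr copy, was seeded at OD 0.01 in PMG+AL medium with 23 nL pinned compound. After 24 h at 30 °C and 99% humidity, viability was read by BacTiter-Glo luminescence.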
AmpC inh detg = inhibitors of E. coli AmpC beta-lactamase with detergent. P00811. AmpC hydrolysis of nitrocefin, absorbance 480 nm, 0.01% Triton. Potency, µM (series often up to 114 µM), inactives show top-dose activity change, negative = inhibition, usual class: inhibitors. actives 0.041% (n = 370,000). AID 485294;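 also: 0% = no-compound wells and -100% = no-enzyme wells; nearly all actives have a fitted effect of over 25% in size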
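20 mM phosphate pH 7.0 + 0.01% (detergent screen) or 0.0001% Triton X-100; 5.3 nM AmpC reagent; cpd preinc 15 min RT; nitrocefin (800 uM stock) to start; A480 q20 s × 4 min; Activity was normalised to no-enzyme and no-compound control wells.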
* marks the source's active call; other numbers are inactive results; ? = inconclusive; . = not tested or not shown; [ ] = another dose, or the depositor's remark. In the library only some 3.2% were active in any assay of this set; here they are far more common. Unless noted, calls follow the shape of the dose curve; as a rule, active = well fitted curve in the direction sought with a large enough effect; inconclusive = small, poorly fitted or top-dose-only effect, or another doubt; inactive = no such curve, though single readings can be large; an effect the other way counts as inactive or inconclusive. Unless noted, % is scaled to controls: 0 for no effect and ±100 for the full control effect; potency is read from the fitted curve at half-maximal effect.

SMILES	AMA1-RON2 inh	Sm TGR inh	AmpC inh no detg	RE007 growth inh	AmpC inh detg
COc1cc(NC(=O)Nc2nnc(N3CCCCCC3)s2)cc(OC)c1	.	?	.	.	0%
CCCCNc1oc(-c2ccc(OC)cc2)nc1S(=O)(=O)c1ccccc1	-14%	32µM*	-5%	-8%	0%
CCC(=O)N1CCCc2cc(S(=O)(=O)N3CCC(C(=O)NCc4ccc(F)cc4)CC3)ccc21	.	-11%	.	.	3%
COc1ccc(CC(=O)OCC(=O)NCc2ccco2)cc1OC	20%	40µM*	-9%	8%	-16%
CCCS(=O)(=O)c1c(S(=O)(=O)CCC)c2c(N)cccn2c1C(=O)OC	22%	.	-23%	-3%	-7%
COC(=O)CCn1c(C)cc(C(=O)COc2ccccc2C(N)=O)c1C	-22%	-13%	-12%	7%	-5%
CC(O)CN1C(=O)C(CC(=O)Nc2ccc(Cl)cc2)SC1=Nc1ccccc1 (centres undefined)	7%	18µM*	96%	?	-10%
CC1CCN(S(=O)(=O)c2cn(CC(=O)Nc3ccc(F)cc3)c(=O)c3ccccc23)CC1	.	3%	.	.	-5%
Cc1occc1C(=O)NCCc1ccc(Cl)cc1	-4%	22µM*	-12%	-11%	-7%
O=C1CCCCCN1Sc1ccccc1	-1%	5%	-11%	13µM*	?
O=C(NCCc1nc2ccccc2n1Cc1ccc(F)cc1)c1ccco1	.	2%	.	.	2%
OCCCc1ccc(O)c(O)c1	-1%	3.5µM*	7%	-3%	-7%
CCCc1nc2sc3ccccc3c(=O)c2c(=O)n1Cc1ccco1	-23%	35µM*	-47%	-5%	-1%
COc1ccccc1CNC(=O)COC(=O)CNS(=O)(=O)c1ccc(C)cc1	9%	35µM*	117%	24%	11%
CC(C)C(C(=O)NCC1CCCO1)N(Cc1ccccc1)C(=O)CNS(=O)(=O)c1ccccc1 (centres undefined)	-6%	7.1µM*	25%	25%	-10%
Cc1ccccc1-c1nc(CS(=O)CC(=O)NC(C)CCc2ccccc2)c(C)o1 (centres undefined)	-6%	0.14µM*	161%	1%	5%
CCOC(=O)NC1(Nc2ccc(Cl)cn2)Oc2ccccc2O1	.	7.1µM*	-21%	.	?
Cc1ccc(S(=O)(=O)N(C)c2ccc(OCC(=O)NCc3ccco3)cc2)cc1	-20%	2%	-7%	-11%[3.69 µM]	2%
O=C(NC(=S)Nc1cccc2cc(O)ccc12)c1ccco1	17%	10µM*	-39%	-15%	10%
Cc1ccc(-c2nn3c(=O)cc(CN4CCN(C(=O)c5ccc(C(C)(C)C)cc5)CC4)nc3s2)cc1	.	16%	.	.	14%
CCOC(=O)/C(=C/c1ccc(OC(=O)c2ccccc2)cc1)C(C)=O	-3%	?	-11%	28µM*	-8%
Oc1ccc(C2C(c3ccccc3)=NN=C(c3ccc(Cl)cc3)N2O)c(O)c1 (centres undefined)	6%	?	25µM*	3%	?
Cc1ccccc1Cn1c(=O)n(CCCCCC(=O)NCc2ccc3c(c2)OCO3)c(=O)c2sccc21	.	-2%	.	.	19%
COc1ccc(C)cc1NC(=O)CN1c2ccccc2S(=O)(=O)c2ccccc21	.	-7%	.	.	6%
Clc1ccccc1C1=CC(c2ccco2)n2ncnc2N1 (centres undefined)	11%	13µM*	-29%	21%	2%
SMILES	AMA1-RON2 inh	Sm TGR inh	AmpC inh no detg	RE007 growth inh	AmpC inh detg
COc1ccc(N(C(C)C(=O)NCc2ccco2)S(C)(=O)=O)cc1 (centres undefined)	18%	25µM*	1%	13%	-2%
CCN(CC)/C(Sc1ccccc1)=C(/C(Cl)=C(Cl)Cl)[N+](=O)[O-]	-4%	56µM*	-8%	4%	-1%
COc1ccc(C(=O)Oc2c(Sc3ccccc3)c(C)nn2-c2ccccc2)c(OC)c1	.	-12%	.	.	-4%
O=C1C=C(O)c2cccc3cccc1c23	-2%	5%	-31%	11%	-22%
O=C(O)c1cc(O)c2c(c1)[C@@H]([C@H]1c3cc(C(=O)O)cc(O)c3C(=O)c3c(O[C@@H]4O[C@H](CO)[C@@H](O)[C@H](O)[C@H]4O)cccc31)c1cccc(OC3O[C@H](CO)[C@@H](O)[C@H](O)[C@H]3O)c1C2=O (some centres undefined)	?	?	1.4µM*	2%[18.4 µM]	?
CCCN1C(=O)C(=O)N(CC(=O)N2c3ccccc3NC(=O)CC2C)C1=O (centres undefined)	-4%	.	.	-4%	.
Brc1ccc(-c2nc3ncccn3c2Nc2ccc3c(c2)OCCO3)o1	-19%	-27%	-10%	6%	-2%
NS(=O)(=O)c1ccc(O)c(N2C(=O)c3cccc4c(C(=O)c5ccccc5)ccc(c34)C2=O)c1	.	2%	10µM*	.	-6%
CCOC(=O)c1c(CC(C)C)csc1NC(=O)COC(=O)c1cnc(C)cn1	-1%	.	.	12%	.
CC(=O)Nc1cccc(NC(=O)Nc2ccc(C)c(Cl)c2)c1	15%	-13%	-26%	5%	1%
Cc1[nH]c2ccccc2c1C(O)CN1CCN(c2cccc(C(F)(F)F)c2)CC1 (centres undefined)	-28%	32µM*	23%	-3%	-11%
Cc1ccc(-c2ccc(C(=O)NCc3ccccc3)o2)c2ccccc12	-20%	40µM*	-37%	-11%	?
Cc1ccc(C=C2C=C(c3ccccc3)OC2=O)cc1	-10%	.	.	-11%	.
CCOc1ccccc1Nc1sc(C(=O)c2ccc(Cl)cc2)c(N)c1S(=O)(=O)c1ccccc1	.	-9%	.	.	14%
CCOC(=O)c1ccc(Nc2c(-c3ccc(OC)cc3)nc3nc[nH]n23)cc1	.	8%	.	.	4%
CCCN1CCC(=O)N([C@H](CSc2ccc(C)cc2)CC(C)C)CC1	-4%	40µM*	147%	16%	-8%
CCOc1ccc2oc(=O)cc(CN3CCN(Cc4ccc(F)cc4)CC3)c2c1	.	?	.	.	3%
CC(=O)Nc1ccc(N2C(=O)CC(Sc3nc4ccccc4s3)C2=O)cc1 (centres undefined)	49%	.	22%	-7%	2%
COc1ccc(CN2CCNC(=O)C2CC(=O)NCc2cc(C)n(C)n2)c(F)c1 (centres undefined)	26%	20µM*	30%	3%	4%
O=C1C=CC(=Nc2ccc3c(c2)Cc2cc(F)ccc2-3)O1	-15%	.	.	3.2µM*	.
NC(=O)CSCc1cccc(Br)c1	-2%	2%	-17%	-4%	-3%
COC1OC(COC(=O)c2ccccc2)C(OC(=O)c2ccccc2)C1OC(=O)c1ccccc1 (centres undefined)	1%	0%	-2%	5%	-6%
O=C(CS(=O)c1ccccc1[N+](=O)[O-])Oc1ccc(Br)cc1 (centres undefined)	-1%	25µM*	-14%	?	-8%
CCCCN(CC)C(=O)CCn1c(=O)c2cccn2c2cccnc21	.	1%	.	.	5%
C=C1C(=O)O[C@@H]2C[C@@H](C)[C@H]3C=CC(=O)[C@]3(O)C[C@@H]12	-10%	35µM*	19%	2%	3%
OC(c1ccccc1)(c1nc(-c2cccc(C(F)(F)F)c2)cs1)C(F)(F)F (centres undefined)	17%	.	.	28µM*	.
CNC[C@H](O)c1ccc(O)c(O)c1	?	14µM*	-26%	1%[18.4 µM]	-1%
CCOC(=O)c1sc2nc(CN3CCCCC3)nc(Cl)c2c1C	6%	-4%	-17%	7%	-2%

Compound activity from PubChem BioAssay.
